Results from ChEMBL document CHEMBL3988442, “University of Dundee, Small-Polar-MMV Screening Library” (2021).
Screen size: about 38,000 compounds; about 1,200 (3.2%) showed an effect of 50% or more. The median lay at about -58%. This is one part of a sample in which strong results are shown more often than they occur.

These compounds were tested on Plasmodium falciparum (assay: Calibr Malaria Delayed Death Assay SOP). Settings: concentration 4.99e-06 (unit not given; other assays of the set use mol/L).
Assay type: functional, organism-based
Parameters: scale not given: in the data most compounds retested in dose-response had high values

| SMILES | Percent Effect |
| --- | --- |
| CCC(c1ccncc1)N(C)S(C)(=O)=O (stereo not given) | -63.43% |
| Cc1noc(C)c1CN1C(=O)[C@H]2CC[C@@H]1CN(Cc1cccc(O)c1)C2 | -156.5% |
| O=C(c1ccc(-c2ccoc2)nc1)N1CCCN(C2CCCCC2)CC1 | -100.8% |
| Cl.Cn1cccc1C(=O)N1CCc2c(CNS(C)(=O)=O)cncc2C1 | -73.02% |
| COC(=O)CN1CCN(c2nc3c(s2)c(C)nn3C)C(C)C1=O (stereo not given) | -95.69% |
| NC(=O)C1CCN(CCCNC(=O)Nc2nccs2)CC1 | -52.35% |
| Cc1c(CNC2CCN(c3ccccc3OC(F)F)C2)cnn1C (stereo not given) | 69.48% |
| CN1CCC(N(Cc2ccco2)S(=O)(=O)c2ccc(Br)cc2Cl)CC1 | 73.43% |
| CNC(=O)c1cc2c(nc1NCC1CC1)CCN(c1ncccn1)CC2 | -64.19% |
| CCN(CC)Cc1cc(=O)n2c(n1)CN(C(=O)c1ccnnc1)CCC2.O=C(O)C(F)(F)F | -110.9% |
| CNS(=O)(=O)c1cccc(C(C)NCc2cccc(O)c2)c1 (stereo not given) | 1.026% |
| CCNC(=O)C1CCCN(C(=O)Nc2ccc3c(c2)CCCN3C)C1 (stereo not given) | 9.496% |
| CCc1ccc(S(=O)(=O)N2CCCC(c3ncc[nH]3)C2)s1 (stereo not given) | 13.27% |
| Cc1ccc2[nH]c(CN(C)Cc3n[nH]c4c3CCC4)nc2c1 | 82.04% |
| COc1ccc(C(C)NCc2scnc2C)cc1Cn1cccn1 (stereo not given) | -18.73% |
| CCN(C(=O)C1=NN(c2ccccc2)C(=O)CN1)c1ccccc1 | -71.25% |
| Cc1n[nH]c(C)c1CNC(=O)N1CCCC(Cc2nccn2C)C1 (stereo not given) | -135.2% |
| Cc1ccc(CNC(=O)C2=NOC3(CCCNC3)C2)cc1 (stereo not given) | -11.58% |
| Clc1ccc(N2CCN(CCCN3CCCCC3)CC2)nc1 | 68.33% |
| OC1COCCN(Cc2cc(-c3ccccc3OC(F)(F)F)no2)C1 (stereo not given) | -13.03% |
| Cc1noc(C)c1CN1CCc2ncnc(-c3cnn(C)c3)c2CC1.O=C(O)C(F)(F)F | -17.12% |
| COc1cccc(CC(=O)N2CC[C@@H]3CN(C)S(=O)(=O)[C@@H]3CC2)c1 | -25.41% |

| SMILES | Percent Effect |
| --- | --- |
| CN(C)C(=O)CN1CCN(Cc2coc(-c3cccc(F)c3)n2)CC1 | -61.15% |
| NC(=O)[C@H]1CCCN(c2nccc(-c3c[nH]nc3-c3cccnc3)n2)C1 | -58.34% |
| NCC(=O)N1CCCCC1c1ccc(F)cc1 (stereo not given) | 85.19% |
| Cc1ccc(CN2CC[C@H]3CO[C@H](CN4CCCC4)[C@H]3C2)o1.O=C(O)C(F)(F)F.O=C(O)C(F)(F)F | 27.44% |
| Cc1cccc(CSc2nnc(C)n2CC(N)=O)c1 | -106.3% |
| CC(NC(=O)N1CCCCCC1)c1ccc(S(N)(=O)=O)cc1 (stereo not given) | -106.8% |
| CCOc1ccnc(N2CCCN(c3nc(C4CC4)ns3)CC2)n1 | 50.17% |
| Cc1nnc(CN2CCN(Cc3nccn3C)CC2)n1C | -20.51% |
| CC1N(c2cnn(C)c2)C(=O)COC12CCN(CC1CC1)CC2.O=C(O)C(F)(F)F (stereo not given) | -75.35% |
| N#Cc1csc(CNCCOc2ccccc2)c1 | -47.61% |
| Cc1ccc(CNC(CN2CCN(C)CC2)c2ccccc2)cc1C (stereo not given) | -112.6% |
| COc1cc2nc(C)n(CC(=O)NCCC(C)C)c(=O)c2cc1OC | -84.85% |
| CN1CCC/C1=N\S(=O)(=O)c1ccc(NC(=O)c2ccsc2)cc1 | -6.415% |
| Cc1nnc(NC(=O)CN2CCOC(Cn3cccn3)C2)s1 (stereo not given) | -152.2% |
| Cc1ccc(CNCC2CCCN2c2cccnn2)s1 (stereo not given) | 44% |
| C[C@@H]1CN(Cc2ccncc2)C[C@]1(C)O | -25.52% |
| O=C(NC1CCNCC1)C1(N2CCCCC2)Cc2ccccc2C1 | 62.66% |
| Fc1ccc(C2(NCc3ccccc3)CCOCC2)cc1 | 62.64% |
| COc1cccc(CCC(=O)N2CCCCC2Cn2cccn2)c1 (stereo not given) | -142.5% |
| O=C1NCc2ccc(NC(=O)C3CCCN3c3nccs3)cc21 (stereo not given) | -60.91% |
| COCCN(CC1CC1)c1nc(CCN)nc2ccccc12 | 8.553% |
| O=c1c(NCc2ccco2)c(NCC(O)CN2CCOCC2)c1=O (stereo not given) | -219.4% |

| SMILES | Percent Effect |
| --- | --- |
| O=C(NCCN1CCOCC1)c1ccc(-n2ccc3ccccc32)s1 | 6.644% |
| c1ccc(C2CN(C3CC3)CC3(CCN(Cc4ncc[nH]4)CC3)C2)cc1 (stereo not given) | 35.37% |
| CCOC(C)C(=O)N1CCCN(Cc2csc(CC)n2)CC1 (stereo not given) | -48.75% |
| Cc1ccsc1CN(CCN(C)C)C(=O)c1ccccc1C#N | 59.93% |
| CN1[C@H](Cn2cccn2)C[C@@H]2CN(C(=O)Cc3cccs3)CC[C@@H]21 | -36.35% |
| Cc1ccc(CN2CC[C@H]3CO[C@H](CN(C)C)[C@H]3C2)o1 | -9.526% |
| N#Cc1cccc(CS(=O)(=O)NCC(O)Cc2ccccc2)c1 (stereo not given) | -10.83% |
| CCO[C@H]1CC[C@H]2[C@H]1OCCN2C(=O)CC1=CCCCC1 | -84.2% |
| COC(=O)CC(C1=Cc2ccccc2OC1)c1oc(C)cc(=O)c1O (stereo not given) | -54.1% |
| CCc1ccc(-c2cc(C(F)(F)F)nc(N3CCC(N)CC3)n2)cc1 | 81.95% |
| O=C(Nc1cccnc1N1CCSCC1)c1ccc2c(c1)CCC2 | -3.12% |
| Cc1nc(C(=O)Nc2cccnc2)c(C(C)C)s1 | -80.98% |
| CC(C)c1nccn1C1CCCN(C(=O)CCCc2ccccn2)C1 (stereo not given) | -134.4% |
| Cc1ncc2c(n1)CN(Cc1nc3ccccc3o1)CC2 | -59.98% |
| Cn1nc(CN2CCCN(C3CCCC3)CC2)c2c(Cl)cccc21 | 68.46% |
| CC(C)N(CCNC(=O)c1[nH]nc2ccc(I)cc12)C(C)C | 86.77% |
| O=C(CCc1cccnc1)N1CCC2(CCN(CC3CCCC3)C2)C1.O=C(O)C(F)(F)F.O=C(O)C(F)(F)F (stereo not given) | 15.87% |
| Oc1cccc(CNC2CCN(CCc3ccncc3)CC2)c1 | -23.71% |
| COC1CN(C(=O)Cc2cccs2)CCC(=O)N(C)c2ccccc21 (stereo not given) | -19.51% |
| CSC(C)(C)CNC(=O)NC1CCN(CC2CC2)C1 (stereo not given) | -39.54% |
| CCCSc1nn(CCN(C)C)c2nc3sc(C)c(CC)c3c(=O)n12 | 46.83% |
